Reference: PubChem BioAssay (NCATS)
Values joined by “and” are separate entries in the source; they are usually repeats but may differ in a detail not shown here. Equal entries are not always repeated. Records with an inconclusive call do not appear. A call without a number means that no potency is given here. Active and inactive are the calls of the source. Unless noted, calls come from the whole dose curve; as a rule, active = well fitted curve in the direction sought with a large enough effect; inconclusive = small, poorly fitted or top-dose-only effect, or another doubt; inactive = no such curve, though single readings can be large; an effect the other way counts as inactive or inconclusive.

What was measured:
[1] = Cellular Toxicity (caspase-3) Hek293 (AID 664); conditions: HEK293 caspase-3 activation, DMSO = 0%, 100 µM tamoxifen = 100%; at 92.2 µM (top of the series);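 note: cells exposed to compound for 16 h at 37 °C before readout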
How it was run: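 qHTS, HEK293 (human embryonic kidney), 16 h cpd exposure in complete medium. Caspase-3/7 activation = luminescence increase; normalized to DMSO/100 uM tamoxifen; Hill-fit AC50.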

[2] = MultiTox-Fluor Cytotoxicity Assay - LYMP1-001 - Live Cells (AID 947)
[3] = Cell Viability - LYMP2-007 (AID 979);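 note: cells exposed to compound for 24 h before reading; nearly all actives have a fitted effect of over 60% in size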
How it was run: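 Cells are seeded at 2500 per well and rested 5 hr. Compounds are then added over a concentration series for 24 hr at 37 C. CellTiter-Glo is added for 30 min at room temperature before luminescence reading.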

[4] = Cell Viability - LYMP2-020 (AID 986);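 note: cells exposed to compound for 24 h at 37 °C; nearly all actives have a fitted effect of over 55% in size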
How it was run: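 Seed 2500 cells per well and incubate 5 hr at 37 C. Add compounds at a concentration series and incubate 24 hr at 37 C. Add CellTiter-Glo, wait 30 min at RT, read luminescence, and fit a Hill curve for AC50.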

[5] = biological target: Estrogen receptor (Homo sapiens) (UniProt P03372); test: qHTS assay for small molecule agonists of estrogen receptor alpha signaling (AID 588514; calls by dose curve; note: nearly all actives have a fitted effect of over 70% in size)
How it was run: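 Efficacy is expressed against 20 nM 17-beta-estradiol (100%) and DMSO basal (0%); EC50 from Hill equation. Assay: beta-lactamase reporter in ER-alpha-UAS-bla HEK 293 cells, 18 h compound incubation, CCF4 detection.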

[6] = biological target: Bile acid receptor (Homo sapiens) (UniProt Q96RI1); test: qHTS assay for small molecule antagonists of farnesoid X receptor signaling (AID 588526; calls by dose curve; note: potency is the fitted concentration of half-maximal effect)
How it was run: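 Beta-lactamase reporter antagonist mode: HEK293T FXR-UAS-bla cells, titrated compound, CDCA stimulation, 16 h 37 C, CCF4 dye 2 h RT. Data normalized to CDCA 50 uM and DMSO; Hill-fit IC50.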

[7] = qHTS assay for small molecule antagonists of peroxisome proliferator-activated receptor delta signaling (AID 588535); conditions: HEK293T PPARd-UAS-bla, beta-lactamase FRET ratio, 18 h; 460 nm channel;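 note: cells co-treated with a PPAR-delta agonist as stimulator during compound exposure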
How it was run: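 Titrations were run on PPAR-delta-UAS-bla HEK293T cells in charcoal/dextran-stripped serum, incubated 18 h at 37 C. CCF4 fluorescence (460/530 nm) after 2 h RT; Hill equation yields IC50 and maximal response.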

[8] = biological target: Peroxisome proliferator-activated receptor gamma (Homo sapiens) (UniProt P37231); test: qHTS assay for small molecule agonists of peroxisome proliferator-activated receptor gamma signaling (AID 588536; active = well fitted curve in the direction sought with a large enough effect in the signal ratio, with a control signal flat, not every such curve was filed as active; the % refers to the signal ratio)
How it was run: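 Beta-lactamase reporter read-out: CCF4 fluorescence (ex 405, em 460/530 nm) after 2 h at RT. HEK293 GeneBLAzer cells were treated for 16 h at 37 C. Hill fits gave EC50 and efficacy versus 2 uM rosiglitazone (100%) and DMSO (0%).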

[9] = biological target: Peroxisome proliferator-activated receptor gamma (Homo sapiens) (UniProt P37231); test: qHTS assay for small molecule antagonists of peroxisome proliferator-activated receptor gamma signaling (AID 588537; active = well fitted inhibition curve with a large enough effect in the signal ratio, with a control signal flat, not every such curve was filed as active; the % refers to the signal ratio;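 note: reporter cells co-stimulated with 50 nM rosiglitazone agonist during compound treatment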)
How it was run: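 Antagonist-mode β-lactamase reporter screen run as a titration series. HEK293 PPARγ-UAS-bla cells are stimulated with rosiglitazone (50 nM final) for 16 h, then CCF4 is read at 460/530 nm. Data are scaled between DMSO and rosiglitazone and fitted to the Hill equation.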

[10] = qHTS assay for cell viability of HEK293 cells (AID 743288); conditions: ATP luminescence (CellTiter-Glo), 18 h; max response: stronger effect = lower value; note: nearly all actives have a fitted effect of over 50% in size
How it was run: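 Quantitative high-throughput screen: compounds were pinned onto parental HEK293 cells (2,000 per well) after a minimum 5 h settling at 37 C, incubated 18 h at 37 C, and intracellular ATP measured by luciferase luminescence.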

[11] = Cell Viability - N2a (AID 540); conditions: N2a mouse neuroblastoma cell viability; activity change, negative = cytotoxicity: at 92.2 µM (top of the series);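 note: cells exposed to compound for 40 h at 37 °C; nearly all actives have a fitted effect of over 45% in size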
How it was run: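 Cytotoxicity was scored as loss of cellular ATP in N2a cells, a mouse neuroblastoma line. Compounds are applied in a qHTS concentration series for 40 hr at 37 °C.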

[12] = Cell Viability - H-4-II-E (AID 543);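 note: cells exposed to compound for 40 hours; nearly all actives have a fitted effect of over 35% in size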; note: potency is the fitted concentration of half-maximal effect
How it was run: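 Cells seeded at 1500 per well and rested 5 hr; compounds added; 40 hr incubation at 37 °C; CellTiter-Glo added, 20 min at room temperature; luminescence read. Hill-equation fits gave AC50.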

[13] = Cell Viability - LYMP2-017 (AID 972);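 note: cells exposed to compound for 24 hours at 37 °C; nearly all actives have a fitted effect of over 55% in size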
How it was run: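 Cytotoxicity is scored as a concentration-dependent drop in cellular ATP in a human lymphoblastoid line after 24 hr treatment at 37 C. Values are AC50s from Hill-equation modelling.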

[14] = Cell Viability - LYMP2-018 (AID 985);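 note: compound exposure lasted 24 hr at 37 °C; nearly all actives have a fitted effect of over 50% in size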
How it was run: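 Seed 2500 lymphoblastoid cells per well, incubate 5 hr at 37 C, add compound and incubate 24 hr at 37 C, add CellTiter-Glo, wait 30 min at room temperature, then read luminescence.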

[15] = biological target: Glucocorticoid receptor (Homo sapiens) (UniProt P04150); test: qHTS assay for small molecule antagonists of glucocorticoid receptor signaling (AID 588533; active = well fitted inhibition curve with a large enough effect in the signal ratio, with a control signal flat, not every such curve was filed as active; the % refers to the signal ratio;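 note: cells stimulated with 2 nM dexamethasone as agonist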)
How it was run: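 Antagonist-mode qHTS: compound titrations added to GRE-bla HeLa cells, then dexamethasone 2 nM final; 18 h, 37 C. CCF4 FRET fluorescence normalized to dexamethasone and DMSO; IC50 from Hill fit.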

[16] = biological target: Retinoic acid receptor RXR-alpha (Homo sapiens) (UniProt P19793); test: qHTS assay for small molecule agonists of retinoid X receptor alpha signaling (AID 588544; calls by dose curve)
[17] = Cellular Toxicity (caspase-3) BJ (AID 658); conditions: Potency: caspase-3 activation
How it was run: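 Caspase-Glo 3/7 luminescence, read 1 hr after reagent at room temperature, in normal BJ fibroblasts exposed 16 hours at 37 °C. AC50 values from Hill-equation concentration-response, scaled between DMSO basal and 10 uM staurosporine as 100%.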

[18] = Cellular Toxicity (caspase-3) Jurkat (AID 655); conditions: Jurkat caspase-3 activation, luminescence; caspase-3 activation: at 92.2 µM (top of the series), DMSO = 0%, tamoxifen = 100%;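 note: cells exposed to compound for 16 h at 37 °C before reading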
How it was run: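 Caspase 3/7 activation is scored as increased luminescence in Jurkat cells cultured with compound for 16 hours in complete medium. AC50 values come from Hill fits of qHTS concentration-response data normalized to DMSO and 100 uM tamoxifen controls.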

Sequence of Glucocorticoid receptor (Homo sapiens) (P04150 whole entry, looked up): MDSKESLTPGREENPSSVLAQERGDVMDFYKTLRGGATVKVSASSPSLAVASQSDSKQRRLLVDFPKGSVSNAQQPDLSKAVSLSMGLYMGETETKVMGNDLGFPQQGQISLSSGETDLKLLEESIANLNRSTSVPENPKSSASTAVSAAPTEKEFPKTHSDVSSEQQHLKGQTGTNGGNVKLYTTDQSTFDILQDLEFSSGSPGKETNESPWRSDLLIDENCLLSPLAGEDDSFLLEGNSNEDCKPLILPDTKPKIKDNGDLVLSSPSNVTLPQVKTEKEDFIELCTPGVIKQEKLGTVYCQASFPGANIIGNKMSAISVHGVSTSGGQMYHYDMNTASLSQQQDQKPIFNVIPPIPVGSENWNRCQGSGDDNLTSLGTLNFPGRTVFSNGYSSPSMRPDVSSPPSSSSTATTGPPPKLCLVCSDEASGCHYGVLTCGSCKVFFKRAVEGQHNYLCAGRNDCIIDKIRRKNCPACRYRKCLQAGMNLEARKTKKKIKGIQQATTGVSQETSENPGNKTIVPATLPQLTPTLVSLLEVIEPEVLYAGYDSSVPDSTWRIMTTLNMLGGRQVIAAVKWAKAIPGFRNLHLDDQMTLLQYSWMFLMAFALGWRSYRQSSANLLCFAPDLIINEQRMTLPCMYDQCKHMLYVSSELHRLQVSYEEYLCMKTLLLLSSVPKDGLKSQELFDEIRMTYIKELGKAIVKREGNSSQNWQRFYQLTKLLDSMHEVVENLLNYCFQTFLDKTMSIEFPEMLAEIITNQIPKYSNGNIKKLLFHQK
Sequence of Estrogen receptor (Homo sapiens) (P03372 whole entry, looked up): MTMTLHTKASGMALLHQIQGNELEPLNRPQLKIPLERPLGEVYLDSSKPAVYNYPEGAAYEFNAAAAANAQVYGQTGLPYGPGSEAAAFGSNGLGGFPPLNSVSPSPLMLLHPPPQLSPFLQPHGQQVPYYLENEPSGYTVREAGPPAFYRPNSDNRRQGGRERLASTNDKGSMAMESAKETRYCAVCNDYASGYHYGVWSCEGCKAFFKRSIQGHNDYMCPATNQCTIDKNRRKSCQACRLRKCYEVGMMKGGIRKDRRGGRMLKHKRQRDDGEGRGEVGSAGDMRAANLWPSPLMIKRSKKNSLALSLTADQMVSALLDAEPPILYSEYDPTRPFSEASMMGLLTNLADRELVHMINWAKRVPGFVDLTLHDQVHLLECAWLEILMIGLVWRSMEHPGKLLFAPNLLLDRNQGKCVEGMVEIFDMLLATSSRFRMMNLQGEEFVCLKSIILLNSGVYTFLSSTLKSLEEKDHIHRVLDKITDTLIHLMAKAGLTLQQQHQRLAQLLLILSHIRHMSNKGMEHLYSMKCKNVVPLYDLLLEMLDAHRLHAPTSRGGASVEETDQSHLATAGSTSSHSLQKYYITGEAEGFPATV
Sequence of Bile acid receptor (Homo sapiens) (Q96RI1 whole entry, looked up): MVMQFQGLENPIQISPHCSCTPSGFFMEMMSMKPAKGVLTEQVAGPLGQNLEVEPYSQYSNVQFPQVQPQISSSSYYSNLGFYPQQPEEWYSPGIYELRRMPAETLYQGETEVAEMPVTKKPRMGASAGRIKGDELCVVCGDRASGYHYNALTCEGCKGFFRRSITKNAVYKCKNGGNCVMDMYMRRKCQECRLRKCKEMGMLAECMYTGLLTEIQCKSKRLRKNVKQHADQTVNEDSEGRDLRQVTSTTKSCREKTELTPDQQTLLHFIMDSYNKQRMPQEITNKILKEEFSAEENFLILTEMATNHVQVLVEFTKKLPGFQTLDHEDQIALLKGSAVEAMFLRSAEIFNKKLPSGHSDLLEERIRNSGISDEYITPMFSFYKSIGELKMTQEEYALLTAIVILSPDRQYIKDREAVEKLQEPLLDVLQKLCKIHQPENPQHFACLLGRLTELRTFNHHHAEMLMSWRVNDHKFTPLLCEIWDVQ
Sequence of Peroxisome proliferator-activated receptor gamma (Homo sapiens) (P37231 whole entry, looked up): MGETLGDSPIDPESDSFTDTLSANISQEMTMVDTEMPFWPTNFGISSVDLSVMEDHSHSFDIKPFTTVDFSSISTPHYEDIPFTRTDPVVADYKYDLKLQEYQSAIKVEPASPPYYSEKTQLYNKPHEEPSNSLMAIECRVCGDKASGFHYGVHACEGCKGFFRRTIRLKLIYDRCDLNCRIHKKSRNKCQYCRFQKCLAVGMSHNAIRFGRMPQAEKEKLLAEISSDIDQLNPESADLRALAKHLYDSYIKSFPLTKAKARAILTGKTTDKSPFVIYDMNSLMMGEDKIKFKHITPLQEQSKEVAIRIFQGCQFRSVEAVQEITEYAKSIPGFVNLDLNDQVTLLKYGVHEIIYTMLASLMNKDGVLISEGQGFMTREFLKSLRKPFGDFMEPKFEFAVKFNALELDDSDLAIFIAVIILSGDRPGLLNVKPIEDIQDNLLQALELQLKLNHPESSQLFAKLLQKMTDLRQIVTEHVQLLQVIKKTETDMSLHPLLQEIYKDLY
Sequence of Retinoic acid receptor RXR-alpha (Homo sapiens) (P19793 whole entry, looked up): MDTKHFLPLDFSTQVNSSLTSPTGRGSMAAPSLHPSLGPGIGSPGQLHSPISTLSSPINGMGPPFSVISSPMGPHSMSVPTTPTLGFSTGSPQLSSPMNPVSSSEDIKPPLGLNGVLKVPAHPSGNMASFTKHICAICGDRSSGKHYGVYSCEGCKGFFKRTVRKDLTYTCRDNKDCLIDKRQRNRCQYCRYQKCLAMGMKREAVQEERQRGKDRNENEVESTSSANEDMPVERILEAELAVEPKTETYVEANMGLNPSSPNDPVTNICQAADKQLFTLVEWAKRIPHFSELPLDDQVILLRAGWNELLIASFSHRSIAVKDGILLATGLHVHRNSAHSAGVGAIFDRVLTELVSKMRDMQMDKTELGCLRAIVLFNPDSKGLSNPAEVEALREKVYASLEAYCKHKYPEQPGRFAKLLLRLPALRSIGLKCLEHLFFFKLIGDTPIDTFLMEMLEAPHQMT

SMILES | caspase-3 activation [1] | Potency [2] | Potency [3] | Potency [4] | Potency [5] | Potency [6] | max response [7] | outcome [8] | Potency [9] | max response [10] | activity change, negative = cytotoxicity [11] | Potency [12] | Potency [13] | Potency [14] | Potency [15] | Potency [16] | Potency [17] | Potency [18]
CC(C)OCC1CO1 (stereo not drawn) | -0.484% (inactive) | inactive | inactive | inactive | inactive | inactive | 3.66% | inactive | inactive | -0.12% (inactive) |  |  |  |  |  |  |  | 
CC(=O)OC(C(=O)c1ccccc1)c1ccccc1 (stereo not drawn) | -0.138% (inactive) | inactive | inactive |  | inactive | inactive |  | inactive | inactive |  | -7.31% (inactive) | inactive | inactive | inactive | inactive |  |  | 
OCC(CBr)(CBr)CBr |  | inactive | inactive | inactive | inactive |  | 9.08% | inactive | inactive | -19.9% (inactive) |  |  | inactive | inactive |  | inactive |  | 
Cc1cccnc1 | -1.09% (inactive) |  |  | inactive |  |  |  | inactive |  |  |  | inactive |  | inactive |  | inactive |  | 
CCCCC(CC)COC(=O)COc1ccc(Cl)cc1Cl (stereo not drawn) |  | inactive | inactive | inactive | inactive |  |  | inactive |  | -3.29% (inactive) and 2.38% (inactive) |  | inactive |  |  | inactive |  | inactive | 
Cc1ccc2ccc3cccc4ccc1c2c34 | 0.114% (inactive) |  | inactive | inactive | inactive | 44.7 µM (active) | 18.4% | inactive | inactive |  | -16.7% (inactive) |  |  | inactive | inactive |  | inactive | inactive
Oc1c(Cl)cc(Cl)c(Cl)c1Cl | 1.49% (inactive) |  | inactive |  |  | inactive | 22.5% | inactive |  | -22.8% (inactive) and -1.71% (inactive) |  | inactive |  | inactive | inactive |  | inactive | 
NC(=O)c1ccc([N+](=O)[O-])cc1 | 0.417% (inactive) |  | inactive | inactive |  |  | 16.9% | inactive |  |  | 4.68% (inactive) |  | inactive |  | inactive |  | inactive | 
C/C(Cl)=C/CCl |  |  |  | inactive | inactive | inactive | 5.39% | inactive | inactive |  | -6.1% (inactive) |  | inactive | inactive |  | inactive |  | inactive
Oc1ccc2c(c1)OCO2 |  | inactive | inactive | inactive | inactive |  |  |  |  | 7.08% (inactive) |  | inactive | inactive | inactive | inactive | inactive |  | inactive
CC(=O)OC1CC(C)OC(C)O1 (stereo not drawn) |  |  |  |  |  | inactive | -8.33% and -2.28% | inactive | inactive |  | 7.5% (inactive) | inactive | inactive | inactive | inactive |  |  | inactive
C=Cc1cccc(C)c1 | -0.822% (inactive) |  | inactive |  | inactive |  | -23.4% | inactive | inactive |  | -2.59% (inactive) |  | inactive | inactive | inactive | inactive | inactive | inactive
CCCCOC(=O)COc1ccc(Cl)cc1Cl |  |  | inactive | inactive |  | inactive |  | inactive | inactive |  |  | inactive | inactive | inactive |  |  | inactive | 
O=[N+]([O-])c1ccc(F)cc1F | -0.155% (inactive) | inactive | inactive |  | inactive |  | 10.2% | inactive |  |  | -8.79% (inactive) | inactive |  | inactive |  | inactive | inactive | inactive
CCCC(=O)OC(=O)CCC | 0.516% (inactive) | inactive |  |  |  |  | 16.1% and 21.1% | inactive | inactive | -4.88% (inactive) and -8.13% (inactive) | -12.9% (inactive) |  |  | inactive |  | inactive | inactive | inactive
CC(=O)OCc1ccc2c(c1)OCO2 |  | inactive | inactive |  |  | inactive |  |  |  |  |  | inactive | inactive | inactive | inactive |  |  | inactive
CCC(Cl)CC(Cl)C(Cl)C(Cl)C(Cl)C(C)Cl (stereo not drawn) |  | inactive | inactive |  | inactive |  | -12% |  |  |  | -24.5% (inactive) |  |  |  |  | inactive | inactive | 
C[Si](C)(C)Cl |  |  | inactive | inactive | inactive | inactive |  |  |  |  | -6.55% (inactive) |  | inactive |  | inactive |  | inactive | inactive
c1ccc2c(c1)ccc1ccccc12 |  | inactive |  | inactive | inactive | inactive | -5.89% | inactive | inactive | 2.85% (inactive) and -2.95% (inactive) |  | inactive |  |  | inactive | inactive |  | 
c1ccncc1 |  |  | inactive | inactive | inactive |  |  | inactive | inactive | 1.01% (inactive) | -3.08% (inactive) |  | inactive | inactive |  | inactive |  | inactive
CCN(CC)c1ccc(N)cc1 | 18.6% (inactive) |  |  |  |  |  |  |  |  |  | -118% (active) | 79.4 µM (active) |  |  |  |  | inactive | inactive
